Measured values published in the supplement of paper PMC13380429.

Test system: Vero E6 infected with SARS-CoV-2
Assay: inhibition of SARS-CoV-2 cytopathic effect; higher = more antiviral protection, active = above 15
Settings: 48 h

Measured: inhibition of SARS-CoV-2 cytopathic effect

C=CC(=O)Nc1cccc(Oc2nc(Nc3ccc(N4CCN(C)CC4)cc3)nc3ccsc23)c1 [olmutinib]
inactive: 1 nM -1.91% | 8.33 nM 3.26% | 100 nM 11.6% | 833.33 nM -12% | 10000 nM -10.1%

O=C1c2ccccc2CCC1CNCCc1ccc(O)cc1 (stereo not given)
inactive: 1 nM 0.05% | 8.33 nM -1.18% | 100 nM -2.27% | 833.33 nM -0.45% | 10000 nM -0.46%

O=C(Nc1ccc(C(O)(C(F)(F)F)C(F)(F)F)cc1)c1ccc(C(F)(F)F)cc1
inactive: 1 nM 0.8% | 8.33 nM 1.24% | 100 nM 0.25% | 833.33 nM 1.02% | 10000 nM 1.6%

C=C(c1ccc(C(=O)O)cc1)c1cc2c(cc1C)C(C)(C)CCC2(C)C [bexarotene]
inactive: 1 nM -0.21% | 8.33 nM -0.07% | 100 nM 0.42% | 833.33 nM 0.85% | 10000 nM 0.03%

C[C@H](N/C(=N/C#N)Nc1cccc2ncccc12)c1ccccc1
inactive: 1 nM -1.75% | 8.33 nM -2.48% | 100 nM -3.44% | 833.33 nM 1.32% | 10000 nM 1.97%

CCOc1ccccc1C(N)=O [ethenzamide]
inactive: 1 nM 5.35% | 8.33 nM 3.1% | 100 nM 2.44% | 833.33 nM 2.62% | 10000 nM 4.34%

C[C@@H]([C@H](O)c1ccc(O)cc1)N1CCC(Cc2ccccc2)CC1 (racemic) [ifenprodil]
inactive: 1 nM 2.09% | 8.33 nM -0.2% | 100 nM 0.52% | 833.33 nM 0.72% | 10000 nM -6.19%

C[C@@H](O)[C@H]1C(=O)N2C(C(=O)O)=C(S[C@@H]3CN[C@H](C(=O)Nc4cccc(C(=O)O)c4)C3)[C@H](C)[C@H]12 [ertapenem]
inactive: 1 nM 0.22% | 8.33 nM 3.19% | 100 nM 1.71% | 833.33 nM 2.2% | 10000 nM 2.62%

CC(C)c1cc(C(C)C)c(CC(=O)NS(=O)(=O)Oc2c(C(C)C)cccc2C(C)C)c(C(C)C)c1 [avasimibe]
inactive: 1 nM -2.41% | 8.33 nM 1.3% | 100 nM -0.91% | 833.33 nM -2.68% | 10000 nM -1.52%

CN(c1ccc(NC(=O)Nc2ccccc2)cc1)S(=O)(=O)c1cnn(-c2ccc(F)cc2)c1
inactive: 1 nM 2.37% | 8.33 nM 2.39% | 100 nM 0.06% | 833.33 nM -1.77% | 10000 nM 0.18%

N[C@H](C(=O)O)c1ccc(O)cc1 [oxfenicine]
inactive: 1 nM 2.15% | 8.33 nM 3.82% | 100 nM 2.38% | 833.33 nM 0.58% | 10000 nM 2.3%

CCCNC(=O)Nc1ccc(Oc2ncnc3cc(OC)c(OC)cc23)cc1Cl
inactive: 1 nM 0.58% | 8.33 nM 0.62% | 100 nM 1.2% | 833.33 nM 0.47% | 10000 nM -2.74%

CCOC(=O)C(=O)Nc1cccc(OC)c1C(N)=O
inactive: 1 nM 6.62% | 8.33 nM 7.85% | 100 nM 6.88% | 833.33 nM 2.83% | 10000 nM -0.82%

OCCNC1CCCc2c1[nH]c1ccc(-c3ccccc3)cc21 (stereo not given) [casin]
inactive: 1 nM -1.66% | 8.33 nM 3% | 100 nM 1.22% | 833.33 nM -2.43% | 10000 nM 14.4%

Cc1cc(C)cc(OCC2CNC(=O)O2)c1 (stereo not given) [metaxalone]
inactive: 1 nM -1.78% | 8.33 nM -2.7% | 100 nM -1.26% | 833.33 nM 1.04% | 10000 nM -0.42%

CCN(CC)CCN[C@@H](C(=O)OCCC(C)C)c1ccccc1 [camylofine-chlorhydrate]
inactive: 1 nM -0.61% | 8.33 nM -0.68% | 100 nM -1.25% | 833.33 nM 0.17% | 10000 nM -1.1%

O=C(O)Cc1sc(-c2ccccc2)nc1-c1ccc(Cl)cc1 [fentiazac]
inactive: 1 nM -0.18% | 8.33 nM -2.64% | 100 nM -1.78% | 833.33 nM 0.61% | 10000 nM 1.91%

O=C(O)CC1CC(c2ccccc2)=NO1 (stereo not given)
inactive: 1 nM -0.73% | 8.33 nM 0.07% | 100 nM -0.78% | 833.33 nM 2.86% | 10000 nM 0.36%

CC1=C(/C=C/C(C)=C/C=C/C(C)=C/C=C/C=C(C)/C=C/C=C(C)/C=C/C2=C(C)CCCC2(C)C)C(C)(C)CCC1 [beta-carotene]
inactive: 1 nM -0.41% | 8.33 nM 1.55% | 100 nM 1.56% | 833.33 nM 1.85% | 10000 nM -0.57%
